Source: PubChem BioAssay (National Center for Advancing Translational Sciences (NCATS))
Compounds with a hit are over-represented: about 11% of the library has one in this group of screens.
Pf growth 96h: Primary qHTS for delayed death inhibitors of the malarial parasite plastid, 96 hour incubation. AID 504834, 2011. P. falciparum luciferase reporter growth, 96 h. Potency, µM (top dose mostly 28.7 µM), for the others: at the highest dose activity change, negative = inhibition, actives largely listed as inhibitors. 6.9% of 320,000 active
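Two-generation exposure (96 h) targets delayed-death phenotype. Reporter parasites carrying integrated firefly luciferase, in red cells at 2% hematocrit and 0.05% parasitemia final, kept at 37 C, 5% CO2; luminescence loss indicates inhibition.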
AmpC no deterg: qHTS Inhibitors of AmpC Beta-Lactamase (assay without detergent); 0.52% of 330,000 active; P00811; Potency, µM (doses to about 57.1 µM), without a hit: at the highest dose activity change, negative = inhibition, most hits filed as inhibitors; AID 485341, 2010; AmpC nitrocefin hydrolysis, absorbance 480 nm, 0.0001% Triton;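 further: plate controls were no compound for no effect and no enzyme for full effect; nearly all actives have a fitted effect of over 20% in size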
Target sequence (P00811 whole entry, looked up): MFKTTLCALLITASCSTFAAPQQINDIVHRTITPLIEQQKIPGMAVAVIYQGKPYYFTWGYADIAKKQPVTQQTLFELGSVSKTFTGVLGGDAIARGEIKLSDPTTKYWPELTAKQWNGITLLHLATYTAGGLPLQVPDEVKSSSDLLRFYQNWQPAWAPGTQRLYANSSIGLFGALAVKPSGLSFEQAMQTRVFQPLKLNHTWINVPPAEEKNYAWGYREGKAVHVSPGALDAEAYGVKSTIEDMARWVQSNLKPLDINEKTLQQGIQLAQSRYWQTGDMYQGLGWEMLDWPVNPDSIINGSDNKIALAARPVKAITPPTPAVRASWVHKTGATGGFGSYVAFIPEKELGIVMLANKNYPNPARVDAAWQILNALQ
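20 mM phosphate pH 7.0 + 0.01% (detergent screen) or 0.0001% Triton X-100; 5.3 nM AmpC reagent; cpd preinc 15 min RT; nitrocefin (800 uM stock) to start; A480 q20 s × 4 min; Activity was normalised to no-enzyme and no-compound control wells.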
AMA1 RON2 block: qHTS for Inhibitors of AMA1-RON; Towards Development of Antimalarial Drug Lead: Primary Screen; Plasmodium falciparum AMA1 (3D7) - RON2 peptide interaction; AlphaScreen AMA1-biotinylated RON2 peptide binding; Potency, µM (highest dose often 58.2 µM), for inactives: top-dose activity change, negative = inhibition, hits mostly inhibitors; 0.2% of 360,000 active; AID 720542, 2013;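 further: 0% = vehicle wells and -100% = peptide control; nearly all actives have a fitted effect of over 45% in size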
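AMA1 (3D7) with his tag at 25 nM final met compounds first, then biotinylated RON2 peptide at 25 nM; detection used donor plus acceptor beads, 10 µg/mL apiece, read by AlphaScreen after 30 min at room temperature.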
Pf growth 48h: Primary qHTS for delayed death inhibitors of the malarial parasite plastid, 48 hour incubation | Potency, µM (highest dose often 28.7 µM), for the others: at the top dose activity change, negative = inhibition, most hits filed as inhibitors | AID 504832, 2011 | 5.9% of 310,000 active | P. falciparum luciferase growth in erythrocytes, 48 h
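Luciferase-expressing P. falciparum in infected erythrocytes (2% hematocrit, 0.1% parasitemia final) in RPMI 1640/0.5% Albumax were exposed to compound for 48 hours at 37 C, 5% CO2; growth read as luminescence.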
HCV inh: qHTS Assay for Inhibitors of Hepatitis C Virus (HCV) | Huh7.5.1 HCVcc-Cre infection, luciferase reporter, 44 h | Potency, µM (doses to about 41.8 µM), for the others: at the highest dose activity change, negative = inhibition, actives largely listed as inhibitors | 3.4% of 340,000 active | AID 651820, 2012
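Cells (1,000/well) were plated 4 h before compound, then infected with HCVcc-Cre virus (~0.5 moi). After 44 h further culture, infection was read as luciferase luminescence following a 15 min substrate incubation at room temperature.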
AmpC detergent: qHTS Inhibitors of AmpC Beta-Lactamase (assay with detergent) | P00811 | AmpC hydrolysis of nitrocefin, absorbance 480 nm, 0.01% Triton | Potency, µM (highest dose often 114 µM), for the others: at the highest dose activity change, negative = inhibition, actives largely listed as inhibitors | 0.041% of 370,000 active | AID 485294, 2010;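 further: 0% = no-compound wells and -100% = no-enzyme wells; nearly all actives have a fitted effect of over 25% in size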
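AmpC (5.3 nM in the dispensed reagent) in 20 mM phosphate pH 7.0 with 0.01% (detergent screen) or 0.0001% Triton X-100 was preincubated with compounds for 15 min at room temperature. Nitrocefin was then added from an 800 uM solution, and hydrolysis was followed at 480 nm.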
Numbers without * were called inactive; u = inconclusive; x = no result shown; [ ] = another dose, or the depositor's remark. The call rests on the fitted dose curve; in most records, active means well fitted curve in the direction sought with a large enough effect; inconclusive means small, poorly fitted or top-dose-only effect, or another doubt; inactive means no such curve, though single readings can be large; an effect the other way counts as inactive or inconclusive. Unless noted, on the % scale 0 is the no-effect control and ±100 the full control effect; potency means the concentration at half of the fitted maximal effect.

SMILES | Pf growth 96h | AmpC no deterg | AMA1 RON2 block | Pf growth 48h | HCV inh | AmpC detergent
CC(=O)N1CCN(C2=NC(=O)C(=C3CCCCC3)S2)CC1 | -19% | -9% | 5% | u | -10% | -13%
CCOC(=O)C1CCN(c2nc(N)c3c(N)nc(SCC(=O)O)cc3c2C#N)CC1 | 2.6µM* | -29% | 29% | 2.6µM* | -29% | -1%
O=C(OCC1CCCO1)c1ccc2c(c1)N(Cc1c(F)cccc1Cl)C(=O)c1ccccc1S2(=O)=O (centres undefined) | x | x | x | x | x | 4%
CCN(CC)CCC(c1cc(OC)c(OC)c(OC)c1)c1c(O)cc(OC)cc1OC (centres undefined) | 2.9µM* | 20% | 3% | 3.3µM* | 5% | -4%
O=C(CSc1nc2c(oc3ccccc32)c(=O)n1-c1ccccc1)Nc1ccc(F)c(Cl)c1 | x | x | x | x | x | 13%
COc1ccc(OC)c(CCNc2ncnc3onc(C)c23)c1 | x | x | x | x | x | 8%
O=C(Nc1ccc(O)cc1)c1ccccc1OCc1ccccc1 | u | -44% | -4% | u | 14µM* | -4%
NC(=O)Cn1c(S(=O)(=O)Cc2ccccc2)nc2ccccc21 | x | x | 2% | x | 9% | x
CCN1CCN(Cc2ccc(C)cc2)CC1 | 5.2µM* | -17% | -5% | 4% | 6% | -24%
CCOc1ccccc1NC(=O)N1CCN(Cc2cc(=O)n3nc(-c4ccc(C)cc4)sc3n2)CC1 | x | x | x | x | x | 3%
COc1cc(C2CC(=O)c3cnc(N4CCN(Cc5ccccc5)CC4)nc3C2)cc(OC)c1OC (centres undefined) | -13% | 3% | 1% | 9.3µM* | u | -4%
O=C(Nc1nc2ccc(Cl)cc2s1)C1CCCO1 (centres undefined) | 30% | 5% | -4% | x | -24% | -6%
Cc1ccccc1NS(=O)(=O)c1ccc2[nH]cc(C(=O)NCCc3ccccc3)c(=O)c2c1 | u | -21% | x | 15µM* | x | u
CC(Oc1ccccc1)C(=O)Nc1ccc(C(=O)OCc2cc(=O)n3nc(C(C)C)sc3n2)cc1 (centres undefined) | x | x | x | x | x | 6%
CCOc1cc(/C=C/c2cccc[n+]2C)ccc1O | 8.3µM* | -15% | 4% | 9.3µM* | 1% | u
CCOc1ccc(NC(=O)CN2C(=O)C(c3ccccc3)=NC23CCCCCC3)cc1 | x | x | x | x | x | 16%
Cc1cc(NC(=O)Cn2c(=O)oc3cc(S(=O)(=O)N4CCCC4)ccc32)ccc1Br | x | x | x | x | x | 7%
Cc1ccccc1Nc1c(-c2ccc(N3CCOCC3)cc2)nc2ccc(Br)cn12 | x | x | x | x | x | 6%
CCOC(=O)c1sc(NC(=O)CSc2nnc(C)s2)c(C(=O)OCC)c1C | u | -14% | 0% | 9.3µM* | u | u
COc1cc2cc(CNc3ccc(C)cc3)c(=O)n(CC(=O)Nc3ccc(C(C)C)cc3)c2cc1OC | x | x | x | x | x | 16%
Cc1ccc(NC(=O)CC2Sc3ccccc3NC2=O)c(Br)c1 (centres undefined) | x | x | x | x | x | -13%
Cc1ccccc1NC(=S)NC(NC(=O)c1ccco1)C(Cl)(Cl)Cl (centres undefined) | 9.3µM* | -38% | 0% | u | -1% | u
Cc1ccc(S(=O)(=O)N2CCN(C(=O)C(Cc3ccccc3)NC(=O)c3ccccc3)CC2)cc1 (centres undefined) | 8.3µM* | -9% | 0% | u | 7% | u
CCOc1ccccc1NC(=O)c1ccc2ccccc2c1 | 12µM* | -59% | 12% | 5% | 10µM* | -21%
CCCc1nc2ccccc2c(C(=O)OCC(=O)Nc2ccc(S(=O)(=O)N3CCOCC3)cc2)c1CC | x | 17% | -11% | 15µM* | 8.9µM* | 1%
SMILES | Pf growth 96h | AmpC no deterg | AMA1 RON2 block | Pf growth 48h | HCV inh | AmpC detergent
CCCn1c(NC(=O)C2COc3ccccc3O2)nc2ccccc21 (centres undefined) | u | -10% | 28% | 9.3µM* | -16% | -4%
CCCCOc1cc(NCc2ccccc2)c2ncn(C(C)C)c2c1 | x | 27% | u | x | 11µM* | x
CCOc1ccc(CNC(=O)c2ccc(Sc3ccc(Cl)cc3)c(NC(C)=O)c2)cc1 | u | -2% | -25%[2.32 µM] | 2% | -29% | -5%
Cc1cccc(OCCNc2cc(N3CCOCC3)ccc2[N+](=O)[O-])c1 | u | -2% | -26% | u | 10µM* | 3%
COc1cc(/C=N/N(c2ccccc2)c2ccccc2)ccc1O | u | -47% | u | 5% | u | u
C=C(CC)C(=O)c1ccc(OCC(=O)O)c(Cl)c1Cl | 15µM* | -19% | -4% | u | 26% | -4%
O=C(COc1ccc(S(=O)(=O)N2CCCCC2)cc1)Nc1ccccc1F | 9% | -4% | -3% | 12µM* | -8% | -4%
COc1cccc(CCNC(=O)c2c(O)nc3ccccn3c2=O)c1 | x | x | x | x | x | -6%
Cc1cc(C)cc(Nc2cc(C(=O)NCc3ccccc3)c3ccccc3n2)c1 | x | x | x | x | x | 8%
COc1cc(-c2nc3ccccn3c2/N=C/c2ccccc2)ccc1O | -15% | 12% | -7% | 0% | 14% | -1%
Cc1ccccc1NC(=O)C1COc2ccccc2O1 (centres undefined) | 53% | -10% | -8% | 14% | 10% | u
COC(=O)C1=C(c2ccc(F)cc2OCc2ccccc2)C[C@@H]2CC[C@H]1N2C(=O)NC1CCN(Cc2ccccc2)CC1 | u | 188% | -19% | 13µM* | u | 4%
COc1cc2c(cc1O)CCN(C(=O)c1ccco1)C2C (centres undefined) | -1% | -13% | u | x | 0% | -4%
C=C(C)CNC(=S)N/N=C/c1ccco1 | u | -19% | 64% | u | 5% | 2%
Cc1cc([N+](=O)[O-])nn1CC(=O)NCc1ccccc1 | 41% | -15% | -2% | 1% | 15% | -6%
Cc1ccc(Cn2c(=N)n(CC(=O)c3ccccc3)c3ccccc32)cc1 | 39% | -14% | 11% | u | 10µM* | -1%
Cc1ccc(-n2nc(C)c3nc(CCC(=O)Nc4cccc(F)c4)c(=O)n(C)c32)cc1 | x | x | x | x | x | 19%
O=C(Nc1ccc(OCC(F)(F)C(F)F)c(C(F)(F)F)c1)c1ccccc1O | 3.7µM* | -35% | 2% | 2.1µM* | 6.3µM* | -5%
CCOC(=O)c1c(C)oc2ccc(O)c(CN(C)C)c12 | -56% | -7% | 4% | -14% | 14% | 3%
